A short description of experiment [1]: NCI Yeast Anticancer Drug Screen. Data for the rad50 strain (AID 155).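 Also: 0% = growth of vehicle-only cultures of the same strain.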 Particulars: S. cerevisiae rad50 strain growth inhibition; at 50.0 µM; stronger effect = higher value. The method, boiled down: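 Inhibition values express reduced yeast growth in compound-treated cultures relative to vehicle-treated controls.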
The nature of experiment [2]: NCI Yeast Anticancer Drug Screen. Data for the mec2-1 strain (AID 157). The note with it: S. cerevisiae mec2-1 strain, at 50.0 µM, stronger effect = higher value. In outline: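 Using mec2-1 yeast: add compound, measure growth, express inhibition versus vehicle-treated cultures.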
Experiment [3] in a line: NCI Yeast Anticancer Drug Screen. Data for the sgs1 mgt1 strain (AID 161).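 Also: 0% = growth of cultures given vehicle only.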 The note with it: S. cerevisiae sgs1 mgt1 strain, at 50.0 µM, stronger effect = higher value. The method, boiled down: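 This yeast growth screen uses a strain with defined DNA-repair lesions; compound-treated growth is compared with vehicle-treated growth.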
The nature of experiment [4]: NCI Yeast Anticancer Drug Screen. Data for the cln2 rad14 strain (AID 165).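 Also: 0% = growth equal to vehicle treated cultures.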 Particulars: S. cerevisiae cln2 rad14 strain, at 50.0 µM, stronger effect = higher value. In outline:
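Yeast strain cln2 rad14, bearing defects in cell cycle control and DNA repair, serves as the test system; values reflect growth inhibition compared with vehicle.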

Experiment [5] is described as follows: NCI Yeast Anticancer Drug Screen. Data for the bub3 strain (AID 167). The note with it: S. cerevisiae bub3 mutant strain, at 50.0 µM, stronger effect = higher value. The method, boiled down:
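Steps: expose the mutant yeast strain to compound; grow alongside vehicle-treated cultures; measure growth; express inhibition against the vehicle cultures.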

A short description of experiment [6]: NCI Yeast Anticancer Drug Screen. Data for the mlh1 rad18 strain (AID 175). Particulars: S. cerevisiae mlh1 rad18 strain growth inhibition; at 50.0 µM; stronger effect = higher value. The method, boiled down:
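Steps: expose repair-defective yeast to compound; measure growth; express inhibition against vehicle-treated controls.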

About 79,000 compounds went through this panel and 15% of them were active in at least one assay; those are over-represented in the sample as a whole. Unmarked numbers belong to inactive results. The source made the active and inactive calls. Rule as the data show it: active = growth inhibition above about 70%; inactive = the rest.

In the case of `Cc1cc(C)c2ccc(NC(=O)CCC(=O)O)nc2n1`, the growth inhibition in experiment [1] is -15.1%; in experiment [2] it was -32.5%; in experiment [3], 7.45%; in experiment [4], 10.7%; in experiment [5], -27.4%; in experiment [6], -13.4%.

As for `C/C(=N\N=C(/C)c1ccc(N)cc1)c1ccc(N)cc1`, the growth inhibition in experiment [1] was 15.9%; in experiment [2], 5%; in experiment [3] it was 1.9%; in experiment [4] it was -3.3%; in experiment [5], 13.9%; in experiment [6], 9%.

Regarding `Cc1ccc(NC(=O)CCC(=O)C2Cc3ccccc3C2=O)cc1C` (stereo not drawn), the growth inhibition in experiment [1] was -16%; in experiment [2], -7.55%; in experiment [3], -5.05%; in experiment [4], 21.3%; in experiment [5], 1.65%; in experiment [6] it was 3.85%.

Regarding `CCOc1nc2c(c(=O)n(C)c(=O)n2C)n1C`, the growth inhibition in experiment [1] was 26.9%; in experiment [2] it was -7.55%; in experiment [3], -6.25%; in experiment [4], 8%; in experiment [5], 7.65%; in experiment [6], 20.9%.

Consider `COc1ccc(C2(C=O)NC(=O)NC2=O)cc1` (stereo not drawn), for which the growth inhibition is -2.25% in experiment [1]; -22.9% in experiment [2]; -13.5% in experiment [3]; 36% in experiment [4]; -2.6% in experiment [5]; 9% in experiment [6].

For the compound `CC(=O)Nc1ccc(/C=N/Nc2nc3ccccc3s2)cc1`, the growth inhibition in experiment [1] was -10.3%; in experiment [2], -11%; in experiment [3], -5%; in experiment [4], -50.4%; in experiment [5], 1.9%; in experiment [6], 31.1%.

Regarding `O=S(=O)(OCCCCCCCCCCOS(=O)(=O)c1ccc(Cl)cc1)c1ccc(Cl)cc1`, the growth inhibition in experiment [1] was -7.6%; in experiment [2] it was -3.6%; in experiment [3], -3.6%; in experiment [4], 8.6%; in experiment [5] it was -5.3%; in experiment [6] it was -4.55%.

With `C1=C2/CC[C@H](Sc3ccccc3)[C@H]2C2(CCCCC/1)OCCO2`, the growth inhibition was 13.8% in experiment [1]; -19% in experiment [2]; -6.45% in experiment [3]; -1.05% in experiment [4]; 13.2% in experiment [5]; -4.05% in experiment [6].

As for `CCC(=O)C(CC)Cc1ccc(OC)c(OC)c1` (stereo not drawn), the growth inhibition was 1.4% in experiment [1]; -15.9% in experiment [2]; -11.8% in experiment [3]; -5.55% in experiment [4]; 6.55% in experiment [5]; 2.25% in experiment [6].

For `Cc1cccc(C)c1Nc1nc(C)c(C(=O)CC(=O)C(=O)Nc2c(C(C)C)cccc2C(C)C)s1`, the growth inhibition in experiment [1] was 18.3%; in experiment [2], -6.35%; in experiment [3] it was 46.3%; in experiment [4], -15.7%; in experiment [5] it was -3.55%; in experiment [6], 19.6%.

Take `Cc1ccc(N=C=O)cc1N1C(=O)N(c2cc(N=C=O)ccc2C)C1=O`: the growth inhibition in experiment [1] is -41.5%; in experiment [2], -55%; in experiment [3], -48%; in experiment [4], -139%; in experiment [5], -10.5%; in experiment [6] it was -60.4%.

For the compound `C=C[C@@]1(C)CC(=O)[C@]2(O)[C@@]3(C)[C@@H](O)CCC(C)(C)[C@@H]3[C@H](O)[C@@H](OC(C)=O)[C@@]2(C)O1`, the growth inhibition is 0.2% in experiment [1]; -4.4% in experiment [2]; -5.75% in experiment [3]; 9.2% in experiment [4]; -4.15% in experiment [5]; -68% in experiment [6].

With `CCCCC1(CC)COC2(CCCCC2)OC1`, the growth inhibition in experiment [1] is 17.1%; in experiment [2] it was 37%; in experiment [3] it was 13.3%; in experiment [4], -22.2%; in experiment [5] it was 6.85%; in experiment [6], 6.95%.

`CC(=O)Oc1cccc(C)c1`: the growth inhibition was -20.6% in experiment [1]; -4.75% in experiment [2]; -18.8% in experiment [3]; -28.4% in experiment [4]; -13.2% in experiment [5]; -5.65% in experiment [6].

For `Cc1c2c(c(C)c3c1C(=O)c1cc4c(cc1C3=O)OCO4)OC(C)O2`, the growth inhibition was -10.5% in experiment [1]; -15.5% in experiment [2]; -18.6% in experiment [3]; -28.4% in experiment [4]; -47.7% in experiment [5]; -18.6% in experiment [6].

On to `CC(C)CN(CC(=O)Nc1cccc(Cl)c1)CC(C)C`, for which the growth inhibition in experiment [1] is -4.35%; in experiment [2], 11.9%; in experiment [3], 4.15%; in experiment [4], -17.9%; in experiment [5], 5.25%; in experiment [6] it was 2.1%.

In the case of `CCCC(NC(C)=O)C(=O)O` (stereo not drawn), the growth inhibition in experiment [1] was 8.6%; in experiment [2], 2.75%; in experiment [3] it was 2.8%; in experiment [4], -21.1%; in experiment [5], 1.15%; in experiment [6], 8%.

As for `CN(C)c1ccc(-c2c(C#N)c(N)[nH]c(=S)c2C#N)cc1`, the growth inhibition is 9.9% in experiment [1]; -2.35% in experiment [2]; 4.7% in experiment [3]; 6.35% in experiment [4]; 16.9% in experiment [5]; 3.45% in experiment [6].

Consider `CCCCCCN(CCCCCC)C(=S)N/N=C(\C)c1ccccn1`, for which the growth inhibition was 85% (active) in experiment [1]; 85.5% (active) in experiment [2]; 83.7% (active) in experiment [3]; 72.3% (active) in experiment [4]; 87.6% (active) in experiment [5]; 82.2% (active) in experiment [6].

Regarding `Cc1[nH]n(C(=O)c2ccc(Cl)cc2)c(=O)c1/C=C1\C(O)=CC(=O)c2ccccc21`, the growth inhibition in experiment [1] was 31.6%; in experiment [2], -6.85%; in experiment [3], 18.7%; in experiment [4], -19.6%; in experiment [5], 30.7%; in experiment [6], 16.9%.

Consider `Nc1cnc2c(c1)c(=O)nc1n2CCS1`, for which the growth inhibition in experiment [1] is -0.45%; in experiment [2], 9.65%; in experiment [3], 6.6%; in experiment [4], 5.3%; in experiment [5] it was 0.5%; in experiment [6], -27.1%.

Consider `Cc1cc(S(N)(=O)=O)c2ncccc2c1`, for which the growth inhibition was 1.8% in experiment [1]; -3.5% in experiment [2]; 2.35% in experiment [3]; -33.1% in experiment [4]; -8.4% in experiment [5]; -3.2% in experiment [6].

Turning to `CC(C)[N+](=C1O[B-](c2ccccc2)(c2ccccc2)O[B-]1(c1ccccc1)[C+]1CCCCC1)C(C)C` (stereo not drawn), the growth inhibition was -51.1% in experiment [1]; -4.45% in experiment [2]; 10.8% in experiment [3]; 19.8% in experiment [4]; 2.15% in experiment [5]; 2.2% in experiment [6].

For the compound `COC(=O)C(C(=O)C(=O)Nc1ccccc1C(C)=O)c1nc2ccc(Cl)cc2[nH]c1=O` (stereo not drawn), the growth inhibition was -31.9% in experiment [1]; -16.2% in experiment [2]; -12.3% in experiment [3]; -4.45% in experiment [4]; -19.3% in experiment [5]; -14.4% in experiment [6].

In the case of `CC(Oc1ccc(OCC2CCCCC2)cc1)C(=O)OCC(=O)c1ccc(-c2ccccc2)cc1` (stereo not drawn), the growth inhibition in experiment [1] is -9.75%; in experiment [2], -7.4%; in experiment [3], -19.1%; in experiment [4], -3.15%; in experiment [5] it was -7.7%; in experiment [6], -11.3%.

As for `CC1OC(n2ccc(=O)[nH]c2=O)C=C(OC(=O)c2ccccc2)C1=O` (stereo not drawn), the growth inhibition in experiment [1] was 12.2%; in experiment [2], -12.2%; in experiment [3], -11.4%; in experiment [4] it was -7%; in experiment [5], -9.55%; in experiment [6], 3.4%.

For the compound `CNc1ncnc2[nH]cc([N+](=O)[O-])c12`, the growth inhibition in experiment [1] is 6.45%; in experiment [2], 1.95%; in experiment [3] it was 10.1%; in experiment [4], 9.05%; in experiment [5], 3.9%; in experiment [6] it was 33.6%.

Regarding `Nc1nc(N)c2nn(-c3ccc(C(=O)O)cc3)nc2n1`, the growth inhibition was -13.6% in experiment [1]; 7.85% in experiment [2]; -5.15% in experiment [3]; -16.9% in experiment [4]; -11.2% in experiment [5]; 6.05% in experiment [6].

Turning to `O=C1c2ccccc2N2Oc3ccccc3C12c1ccccc1` (stereo not drawn), the growth inhibition in experiment [1] is -3.45%; in experiment [2] it was -13.2%; in experiment [3], -16%; in experiment [4], 0.55%; in experiment [5] it was -21.2%; in experiment [6], 18.8%.

As to `C[C@H]1CCCCC[C@@H]2CC(=O)CC2C(=O)CCC(=O)O1` (stereo partly drawn), the growth inhibition was 17.6% in experiment [1]; -4.25% in experiment [2]; -10.6% in experiment [3]; 8.05% in experiment [4]; -8.85% in experiment [5]; 12.7% in experiment [6].

In the case of `CCC(CC)C(=O)O`, the growth inhibition was -11.2% in experiment [1]; -3.5% in experiment [2]; -34.4% in experiment [3]; -22.5% in experiment [4]; 7.85% in experiment [5]; -34.8% in experiment [6].

Regarding `N#Cc1cn(Cc2ccccc2)c2ccccc2c1=O`, the growth inhibition is -0.3% in experiment [1]; -3.15% in experiment [2]; 3.95% in experiment [3]; 47.9% in experiment [4]; 7.3% in experiment [5]; 1.15% in experiment [6].

With `Cc1[nH]c(=O)[nH]c(=O)c1CCS`, the growth inhibition in experiment [1] is -12.2%; in experiment [2], 1.2%; in experiment [3], 5.3%; in experiment [4] it was 37.5%; in experiment [5] it was -20%; in experiment [6], -13.2%.

For `CCN(CC)CCOC(=O)c1ccc(Cl)c(Cl)c1`, the growth inhibition in experiment [1] is 13.8%; in experiment [2], -5.9%; in experiment [3], 19.9%; in experiment [4] it was -46.3%; in experiment [5], -6.6%; in experiment [6], -9.4%.

Take `CC1=CC(CO)C2C(=O)NC(=O)C2C1C` (stereo not drawn): the growth inhibition in experiment [1] was 7.2%; in experiment [2] it was -6.15%; in experiment [3] it was -9.75%; in experiment [4], -39.5%; in experiment [5] it was -17.1%; in experiment [6], 7.7%.

Take `CCC[n+]1ccccc1C`: the growth inhibition in experiment [1] is -0.95%; in experiment [2] it was 19.4%; in experiment [3], -4.3%; in experiment [4], 1.35%; in experiment [5], 7.9%; in experiment [6], 3.65%.

Take `CCOC(=O)C[N+]1(C)CCC(O)CC1` (stereo not drawn): the growth inhibition in experiment [1] is 3.15%; in experiment [2] it was 26.1%; in experiment [3], -2.55%; in experiment [4], -0.45%; in experiment [5], 16.6%; in experiment [6], 7.55%.

Turning to `O=C(O)c1ccc([N+](=O)[O-])c(P(=O)(O)O)c1`, the growth inhibition in experiment [1] was -5.95%; in experiment [2], -7%; in experiment [3], -12.2%; in experiment [4], -42.8%; in experiment [5] it was -29.6%; in experiment [6] it was -3.5%.

These data come from PubChem BioAssay (NCI).
